In PubChem BioAssay (Tox21):
Results filed as inconclusive are left out. Activity calls are given as the source filed them. Unless noted, the call rests on the fitted dose curve; in most records, active means well fitted cell-killing curve with a large enough effect in the repeat runs; inconclusive means weak or mixed curves, or effect the other way; inactive means no such curve, though single readings can be large or run the other way.

Biological target: Peroxisome proliferator-activated receptor gamma (Homo sapiens) (UniProt P37231)
Test: qHTS assay to identify small molecule agonists of the peroxisome proliferator-activated receptor gamma (PPARg) signaling pathway (AID 743094; active means well fitted activation curve with a large enough effect in the signal ratio in the repeat runs, not every such curve was filed as active; the % refers to the signal ratio)
Conditions: HEK293H PPARg-UAS-bla, beta-lactamase FRET ratio, 17 h; series mostly up to 57 µM; activation: at the top concentration
Outline: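 Following 5 h plating at 37C, PPARg-bla HEK293H cells receive compound or DMSO for 17 h; fluorescence intensity is recorded after LiveBLAzer B/G loading for 1 h at room temperature.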
On the % scale 0 is the no-effect control and ±100 the full control effect.

Sequence of Peroxisome proliferator-activated receptor gamma (Homo sapiens) (P37231 whole entry, looked up): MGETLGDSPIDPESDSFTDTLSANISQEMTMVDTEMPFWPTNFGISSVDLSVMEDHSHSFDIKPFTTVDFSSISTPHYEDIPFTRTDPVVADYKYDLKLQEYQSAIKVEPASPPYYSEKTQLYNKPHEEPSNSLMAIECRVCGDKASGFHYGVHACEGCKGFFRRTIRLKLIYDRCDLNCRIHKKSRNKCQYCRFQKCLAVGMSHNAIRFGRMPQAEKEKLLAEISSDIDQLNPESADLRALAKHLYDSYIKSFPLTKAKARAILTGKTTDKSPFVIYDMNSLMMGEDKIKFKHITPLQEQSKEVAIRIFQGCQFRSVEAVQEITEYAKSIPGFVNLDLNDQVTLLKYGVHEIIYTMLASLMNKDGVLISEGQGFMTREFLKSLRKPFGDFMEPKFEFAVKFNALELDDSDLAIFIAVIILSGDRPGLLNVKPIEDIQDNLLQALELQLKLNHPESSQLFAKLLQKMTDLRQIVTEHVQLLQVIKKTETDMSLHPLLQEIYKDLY

Structure (SMILES) | activation
O=[N+]([O-])c1ccc(CBr)cc1 | -2.21% [at 78.9 µM] (inactive)
CC(C)CP(=S)(S)CC(C)C | 3.13% (inactive)
CCS(=O)(=O)C(C)(C)S(=O)(=O)CC | 1.18% (inactive)
CC(C1CC1)C(O)(Cn1cncn1)c1ccc(Cl)cc1 (stereo not drawn) | -4.23% (inactive)
C1CCC(C2CCCCC2)CC1 | 7.64% (inactive)
C#CCN1C(=O)COc2cc(F)c(N3C(=O)C4=C(CCCC4)C3=O)cc21 | -8.36% (inactive)
CCC(C)(C)c1cc(-n2nc3ccccc3n2)c(O)c(C(C)(C)CC)c1 | 1.16% [at 78.9 µM] (inactive)
[Cl][Sn]([Cl])([Cl])[Cl] | 1.38% [at 78.9 µM] (inactive)
CSc1nc(N=[N+]=[N-])nc(NC(C)C)n1 | -3.92% (inactive)
Cc1ncsc1CCCl | 6% (inactive)
CCCSC(=O)Cl | -8.72% [at 78.9 µM] (inactive)
CCOC(=O)CP(=O)(OCC)OCC | -4.59% (inactive)
CCN(Cc1ccc(Cl)nc1)/C(=C/[N+](=O)[O-])NC | -4.64% (inactive)
CC1CCCCC1NC(=O)Nc1ccccc1 (stereo not drawn) | 3.5% (inactive)
Cc1nnc2n1-c1sc(CCC(=O)N3CCOCC3)cc1C(c1ccccc1Cl)=NC2 | -4.11% (inactive)
CC(CCc1ccccc1)NC(C)C(O)c1ccc(O)cc1 (stereo not drawn) | -0.217% (inactive)
Cc1cccc(C#N)c1 | -4.12% (inactive)
CC1(C)C(=O)NC(=O)NC1=O | -4.9% (inactive)
CS(=O)(=O)c1cc(C(F)(F)F)ccc1C(=O)c1cnoc1C1CC1 | 10.4% (inactive)

Biological target: Peroxisome proliferator-activated receptor gamma (Homo sapiens) (UniProt P37231)
Test: qHTS assay to identify small molecule antagonists of the peroxisome proliferator-activated receptor gamma (PPARg) signaling pathway (AID 743191; calls by dose curve; further: nearly all actives have a fitted effect of over 30% in size)
Conditions: HEK293H PPARg-UAS-bla, beta-lactamase ratio, antagonist, 17 h; series mostly up to 62.6 µM; ratio activity, negative = inhibition: at the top concentration
Outline: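 GeneBLAzer PPARg UAS-bla HEK293H cells, 5 h post-plating, exposed to compounds 17 h at 37C. LiveBLAzer B/G FRET substrate added for 1 h at room temperature; beta-lactamase reporter read by fluorescence intensity.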

Structure (SMILES) | ratio activity, negative = inhibition
CC(Cl)(Cl)[N+](=O)[O-] | -0.174% (inactive)
COC(=O)c1c(C(F)F)nc(C(F)(F)F)c(C2=NCCS2)c1CC(C)C | 3.93% (inactive)
O=C1c2ccccc2C(=O)c2ccccc21 | 9.41% [at 29.1 µM] (inactive)
COC(=O)c1ccccc1S(=O)(=O)NC(=O)Nc1nc(C)cc(C)n1 | 1.79% (inactive)
CCCCc1c(C)nc(NCC)[nH]c1=O | 18.7% (inactive)
CCOP(=S)(OCC)Oc1nc(Cl)n(C(C)C)n1 | -9.61% (inactive)
CCC1(c2ccccc2)C(=O)NC(=O)NC1=O | -13.8% [at 81.1 µM] (inactive)
Nc1cc2c3c(c1)C(c1ccccc1)=N[C@@H](NC(=O)c1cccnc1)C(=O)N3CC2 | -5.18% (inactive)
COc1cc(OC)nc(Oc2cccc(Oc3nc(OC)cc(OC)n3)c2C(=O)O)n1 | 0.905% (inactive)
CNC(=O)Oc1c(C(C)(C)C)cc(C)cc1C(C)(C)C | 3.25% (inactive)
COC(=O)C(C)Oc1ccc(Oc2ccc(Cl)cc2Cl)cc1 (stereo not drawn) | 1.1% (inactive)
CN1CCN(C(=O)O[C@H]2c3nccnc3C(=O)N2c2ccc(Cl)cn2)CC1 | -12.1% (inactive)
CC(COc1ccc(Oc2ccccc2)cc1)Oc1ccccn1 (stereo not drawn) | -4.04% (inactive)
CCCSP(=S)(OCC)Oc1ccc(Cl)cc1Cl (stereo not drawn) | 1.44% (inactive)
NC(=O)c1cc([N+](=O)[O-])cc([N+](=O)[O-])c1 | 0.757% (inactive)
ClC(Cl)Br | 0.545% [at 81.1 µM] (inactive)
c1cc2c(c(N3CCNCC3)c1)OCCO2 | -8% (inactive)
CN1C(=S)CN=C(c2ccccc2)c2cc(Cl)ccc21 | 0.29% (inactive)

Test system: not listed separately
Test: qHTS assay to identify small molecule antagonists of the peroxisome proliferator-activated receptor gamma (PPARg) signaling pathway - cell viability counter screen (AID 743194); further: nearly all actives have a fitted effect of over 55% in size
Conditions: PPARg-bla HEK293H viability, CellTiter-Glo luminescence, 17 h; Potency: co-treated with 50 nM rosiglitazone; series mostly up to 62.6 µM; activity change, negative = cytotoxicity: at the top concentration
Outline: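 Cytotoxicity counter screen in PPARg-bla HEK293H cells, same wells as reporter assay. Compounds plus 50 nM rosiglitazone (final) for 17 h at 37 C, then viability read by CellTiter-Glo luminescence.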

Structure (SMILES) | activity change, negative = cytotoxicity
O=[N+]([O-])c1ccc(CBr)cc1 | -35.6% [at 81.1 µM, co-treated with 50 nM rosiglitazone] (inactive)
CC(Cl)(Cl)[N+](=O)[O-] | 6.79% (inactive)
CC(C)CP(=S)(S)CC(C)C | -23.4% (inactive)
COC(=O)c1c(C(F)F)nc(C(F)(F)F)c(C2=NCCS2)c1CC(C)C | -19.6% (inactive)
CCS(=O)(=O)C(C)(C)S(=O)(=O)CC | 29.8% [at 62.6 µM] (inactive)
O=C1c2ccccc2C(=O)c2ccccc21 | 1.9% [at 29.1 µM, co-treated with 50 nM rosiglitazone] (inactive)
COC(=O)c1ccccc1S(=O)(=O)NC(=O)Nc1nc(C)cc(C)n1 | 2.86% (inactive)
CCCCc1c(C)nc(NCC)[nH]c1=O | 1.46% (inactive)
CCOP(=S)(OCC)Oc1nc(Cl)n(C(C)C)n1 | -3.85% (inactive)
CCC1(c2ccccc2)C(=O)NC(=O)NC1=O | -0.995% [at 81.1 µM] (inactive)
Nc1cc2c3c(c1)C(c1ccccc1)=N[C@@H](NC(=O)c1cccnc1)C(=O)N3CC2 | -2.35% (inactive)
CC(C1CC1)C(O)(Cn1cncn1)c1ccc(Cl)cc1 (stereo not drawn) | 8.72% (inactive)
C1CCC(C2CCCCC2)CC1 | 6.05% (inactive)
C#CCN1C(=O)COc2cc(F)c(N3C(=O)C4=C(CCCC4)C3=O)cc21 | -10.7% (inactive)
COc1cc(OC)nc(Oc2cccc(Oc3nc(OC)cc(OC)n3)c2C(=O)O)n1 | -1.45% (inactive)
CCC(C)(C)c1cc(-n2nc3ccccc3n2)c(O)c(C(C)(C)CC)c1 | 12.8% [at 81.1 µM, co-treated with 50 nM rosiglitazone] (inactive)
[Cl][Sn]([Cl])([Cl])[Cl] | 4.68% [at 81.1 µM, co-treated with 50 nM rosiglitazone] (inactive)
CNC(=O)Oc1c(C(C)(C)C)cc(C)cc1C(C)(C)C | -23.9% (inactive)

Structure (SMILES) | activity change, negative = cytotoxicity
CSc1nc(N=[N+]=[N-])nc(NC(C)C)n1 | -35.5% (inactive)
CCCSC(=O)Cl | -1.05% [at 81.1 µM, co-treated with 50 nM rosiglitazone] (inactive)
COC(=O)C(C)Oc1ccc(Oc2ccc(Cl)cc2Cl)cc1 (stereo not drawn) | -4.8% (inactive)
CCOC(=O)CP(=O)(OCC)OCC | 11.4% (inactive)
CN1CCN(C(=O)O[C@H]2c3nccnc3C(=O)N2c2ccc(Cl)cn2)CC1 | -8.08% [at 62.6 µM] (inactive)
CC(COc1ccc(Oc2ccccc2)cc1)Oc1ccccn1 (stereo not drawn) | 9.82% (inactive)
CCN(Cc1ccc(Cl)nc1)/C(=C/[N+](=O)[O-])NC | 18.4% (inactive)
CCCSP(=S)(OCC)Oc1ccc(Cl)cc1Cl (stereo not drawn) | -25.3% (inactive)
CC1CCCCC1NC(=O)Nc1ccccc1 (stereo not drawn) | 4.48% (inactive)
NC(=O)c1cc([N+](=O)[O-])cc([N+](=O)[O-])c1 | 6.62% (inactive)
Cc1nnc2n1-c1sc(CCC(=O)N3CCOCC3)cc1C(c1ccccc1Cl)=NC2 | -11.8% [at 62.6 µM] (inactive)
CC(CCc1ccccc1)NC(C)C(O)c1ccc(O)cc1 (stereo not drawn) | 1.67% (inactive)
Cc1cccc(C#N)c1 | -1.4% (inactive)
ClC(Cl)Br | 2.13% [at 81.1 µM, co-treated with 50 nM rosiglitazone] (inactive)
c1cc2c(c(N3CCNCC3)c1)OCCO2 | 21.5% [at 62.6 µM] (inactive)
CN1C(=S)CN=C(c2ccccc2)c2cc(Cl)ccc21 | 2.52% [at 62.6 µM] (inactive)
CC1(C)C(=O)NC(=O)NC1=O | 18.7% [at 62.6 µM] (inactive)
CS(=O)(=O)c1cc(C(F)(F)F)ccc1C(=O)c1cnoc1C1CC1 | 15.7% (inactive)
